13 molecules from PubChem BioAssay (EPA / NIEHS) can be followed below.

Read-out in assay [1]: Interleukin 6 (IL6), IL6 (gene 3569)
The assay can be described thus: BSK_BT_xIL6: BioMAP Diversity Plus: BT Assay for Interleukin 6 (IL6) Biomarker Activity (AID 2284228). To be noted: primary human B cells with PBMC. An outline of the steps: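 Human B cell/PBMC co-culture; secreted IL-6 quantified by Luminex xMAP 24 h after chemical dosing, fitted relative to DMSO. Parallel PBMC viability by Alamar Blue after 1 h pretreatment, 20 ng/mL SEB and TSST-1, 90 h incubation.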

Read-out in assay [2]: Interleukin 17A (IL17A), IL17A (gene 3605)
The assay can be described thus: BSK_BT_xIL17A: BioMAP Diversity Plus: BT Assay for Interleukin 17A (IL17A) Biomarker Activity (AID 2284229). To be noted: primary human B cells with PBMC. An outline of the steps: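 Co-culture of human B cells and PBMC, dosed for 24 h in 96-well format. Secreted IL-17A measured with Luminex xMAP; gain-direction fitting against DMSO as baseline.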

Read-out in assay [3]: Tumor necrosis factor (Homo sapiens) (UniProt P01375)
The assay can be described thus: BSK_BT_xTNFa: BioMAP Diversity Plus: BT Assay for Tumor necrosis factor alpha (TNF-alpha) Biomarker Activity (AID 2284230). As to conditions: primary human B cells with PBMC. An outline of the steps:
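B cells with PBMC in co-culture, dosed and sampled at 24 h; secreted TNF-alpha measured by Luminex xMAP bead assay. Activity fitted in the gain direction against DMSO as negative control and baseline.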

Read-out in assay [4]: Collagen I, COL1A1 (gene 1277)
The assay can be described thus: BSK_MyoF_CollagenI: BioMAP Diversity Plus: MyoF Assay for Collagen I Biomarker Activity (AID 2284238). As to conditions: primary human lung fibroblasts. The gist of the method:
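Primary human lung fibroblasts (MyoF system) treated 24 h; Collagen I quantified by ELISA and fitted in positive direction against DMSO. Parallel SRB total-protein staining assessed overt cytotoxicity.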

Read-out in assay [5]: Collagen III, COL3A1 (gene 1281)
The assay can be described thus: BSK_MyoF_CollagenIII: BioMAP Diversity Plus: MyoF Assay for Collagen III Biomarker Activity (AID 2284239). As to conditions: primary human lung fibroblasts. The gist of the method:
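Primary human lung fibroblasts (BioMAP MyoF system) exposed 24 h. Collagen III measured by ELISA; positive-direction fit relative to DMSO.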

Read-out in assay [6]: Interleukin 17F (IL17F), IL17F (gene 112744)
The assay can be described thus: BSK_BT_xIL17F: BioMAP Diversity Plus: BT Assay for Interleukin 17F (IL17F) Biomarker Activity (AID 2284243). To be noted: primary human B cells with PBMC. An outline of the steps:
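Human PBMC co-cultured with B cells, compound exposure 24 h; secreted IL-17F quantified by Luminex xMAP, referenced to DMSO control. PBMC viability measured in parallel by Alamar Blue reduction.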

Read-out in assay [7]: Actin alpha 1 (ACTA1), ACTA1 (gene 58)
The assay can be described thus: BSK_MyoF_ACTA1: BioMAP Diversity Plus: MyoF Assay for Actin alpha 1 (ACTA1) Biomarker Activity (AID 2284244). As to conditions: primary human lung fibroblasts. An outline of the steps: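 Measured by ELISA: alpha-smooth muscle actin in human primary lung fibroblasts 24 h after dosing, with DMSO as baseline and upward signal change as the fitted direction.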

Read-out in assay [8]: Interleukin 2 (IL2), IL2 (gene 3558)
The assay can be described thus: BSK_BT_xIL2: BioMAP Diversity Plus: BT Assay for Interleukin 2 (IL2) Biomarker Activity (AID 2284245). To be noted: primary human B cells with PBMC. An outline of the steps:
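Secreted interleukin-2 from human B cell/PBMC co-cultures, measured 24 h post-dosing by Luminex multiplex immunoassay. Upward-direction curve fitting against DMSO baseline.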

Read-out in assay [9]: Basic fibroblast growth factor (bFGF), FGF2 (gene 2247)
The assay can be described thus: BSK_MyoF_bFGF: BioMAP Diversity Plus: MyoF Assay for Basic fibroblast growth factor (bFGF) Biomarker Activity (AID 2284246). As to conditions: primary human lung fibroblasts. The gist of the method: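 In this multiplexed cell system, lung fibroblasts (human primary) receive test chemical for 24 h before ELISA detection of bFGF; DMSO defines baseline and the analysis direction is positive.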

Read-out in assay [10]: Collagen IV, COL4A1 (gene 1282)
The assay can be described thus: BSK_MyoF_CollagenIV: BioMAP Diversity Plus: MyoF Assay for Collagen IV Biomarker Activity (AID 2284247). To be noted: primary human lung fibroblasts. The gist of the method:
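Activity is scored as a signal increase over DMSO in an ELISA for Collagen IV, measured on human lung fibroblasts at 24 h after chemical treatment. Cytotoxicity is checked in parallel cultures by sulforhodamine B total-protein staining.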

Read-out in assay [11]: Vascular cell adhesion molecule 1 (VCAM1), VCAM1 (gene 7412)
The assay can be described thus: BSK_MyoF_VCAM1: BioMAP Diversity Plus: MyoF Assay for Vascular cell adhesion molecule 1 (VCAM1) Biomarker Activity (AID 2284231). As to conditions: primary human lung fibroblasts. An outline of the steps:
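Primary human lung fibroblasts (BioMAP MyoF system) dosed with chemical, VCAM-1 measured by ELISA 24 hours later. Fitted in the positive direction against DMSO; parallel SRB staining assessed cytotoxicity.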

Assay [12] in a line: CCTE_Mundy_HCI_Cortical_NOG_NeuronCount: CCTE's Neurite Outgrowth Assay in rat cortical cells for Neuron Count, Mundy Lab (AID 2284236; active means hit-call score of the fitted dose curve at least 0.9, where 1 is the maximum;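 further: neurons counted by imaging betaIII-tubulin and Hoechst stained cortical cells; cells exposed to compound for about 48 hours before fixation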). An outline of the steps:
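Read-out: neuron number by high-content imaging of betaIII-tubulin (Alexa Fluor-488) and Hoechst-labelled rat primary cortical cells.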

Assay [13] can be described thus: CCTE_Mundy_HCI_Cortical_NOG_BPCount: CCTE's Neurite Outgrowth Assay in rat cortical cells for Branch Point Count, Mundy Lab (AID 2284237).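 Further: branch points counted about two days after chemical exposure.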 An outline of the steps:
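Measured 50.33 h after dosing, this morphology endpoint uses rat primary cortical cultures labelled for betaIII-tubulin. Branch points are quantified by high-content imaging, with DMSO as negative control and baseline.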

Assay [14] is described as follows: CCTE_Mundy_HCI_hNP1_Casp3_7: CCTE's Caspase-Glo 3/7 Assay in human neuroprogenitor cells for Apoptosis, Mundy Lab (AID 2284240). An outline of the steps:
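Apoptosis is scored by activated caspase-3/7 luminescence in WA09-derived neural progenitor cells, measured 26.5 h after chemical dosing. Values represent gain of signal relative to DMSO vehicle.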

Assay [15] can be described thus: CCTE_Mundy_HCI_Cortical_Synap_Neur_Matur_NeuronCount: CCTE's Synaptogenesis and Neurite Maturation Assay in rat cortical cells for Neuron Count, Mundy Lab (AID 2284242; active means hit-call score of the fitted dose curve at least 0.9, where 1 is the maximum;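 further: neuron number from Hoechst nuclei and MAP2 staining by high-content imaging; hits reduce neuron count versus DMSO baseline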). An outline of the steps:
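Imaging-based neuron count in rat cortical cultures after chemical exposure from DIV 7 to DIV 12, with AraC added at DIV 5. Activity is fitted relative to DMSO.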

Several values for one entry are separate records, joined by “and”; a condition that tells them apart may be missing. Equal entries are not always repeated. Results filed as inconclusive are left out. Some compounds were tested as several samples or in several runs, with calls that do not always agree. Activity calls are given as the source filed them. How the source made its calls, unless noted: active means hit-call score of the fitted dose curve at least 0.9, where 1 is the maximum; inactive means score below 0.9.

Sequence of Tumor necrosis factor (Homo sapiens) (P01375 whole entry, looked up): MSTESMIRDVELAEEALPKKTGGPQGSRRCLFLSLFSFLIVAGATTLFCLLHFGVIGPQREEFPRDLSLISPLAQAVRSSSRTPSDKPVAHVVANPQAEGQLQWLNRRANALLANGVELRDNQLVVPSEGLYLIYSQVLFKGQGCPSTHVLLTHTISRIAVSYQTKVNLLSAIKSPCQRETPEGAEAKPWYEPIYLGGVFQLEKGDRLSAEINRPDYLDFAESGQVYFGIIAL

In the case of `C#CCOC(=O)/C=C(C)/C=C/CC(C)CCCC(C)C` (stereo not given), the result in [1], in assay [2], in [3], in assay [4], in [5] and in [6] was inactive. The result in [8], in assay [9] and in assay [10] was inactive. In assay [7], the half-maximal activity concentration (AC50) was 16.4 µM (active).
`Cc1cccc(OP(=O)(Oc2cccc(C)c2)Oc2cccc(C)c2)c1`: the result in [1], in assay [2], in [3], in assay [4], in assay [5] and in [6] was inactive. For the same molecule, the outcome in assay [7], in assay [8] and in [9] was inactive. In addition, in [10], the half-maximal activity concentration (AC50) was 0.0382 µM (active).
Turning to `CCC(C)(C#N)N=NC(C)(C#N)CC` (stereo not given), the outcome in assay [1], in assay [2], in assay [3], in [11], in assay [4] and in assay [5] was inactive. Further, the outcome in assay [6], in assay [7], in assay [8], in [9] and in assay [10] was inactive.
As for `Oc1cccc(-c2ccccc2)c1`, the result in assay [1], in [2], in assay [3], in assay [6], in assay [8] and in [9] was inactive. In addition, the outcome in assay [10] was inactive. The figures for the AC50 in assay [4], in assay [5] and in assay [7] were 20 µM (active), 31.3 µM (active) and 33.6 µM (active), respectively.
Take `CCOC(=O)CCN(SN(C)C(=O)Oc1cccc2c1OC(C)(C)C2)C(C)C`: the AC50 in [1] was 33.4 µM (active); in assay [2] it was 26.5 µM (active); in assay [3], 36.7 µM (active); in assay [11], 33.1 µM (active); in [6] it was 30 µM (active); in assay [7] it was 29.3 µM (active). In addition, the AC50 in [8] was 36.3 µM (active). Also, the result in assay [4], in [5], in assay [9] and in assay [10] was inactive.
On to `c1ccc2sc(SNC3CCCCC3)nc2c1`, for which the result in assay [1], in assay [4], in assay [5], in assay [7], in assay [9] and in [10] was inactive. For the same molecule, the AC50 in assay [2] is 20 µM (active); in assay [3], 37.6 µM (active); in assay [6], 32.1 µM (active); in assay [8], 28.9 µM (active).
For `O=c1oc2ccccc2c(O)c1C(CC(O)c1ccc(-c2ccc(Br)cc2)cc1)c1ccccc1` (stereo not given), the result in assay [1], in [2], in assay [3], in assay [6] and in assay [8] was inactive. In addition, the concentration at half-maximal activity (AC50) in assay [11] is 6.21 µM (active); in assay [4] it was 1.94 µM (active); in assay [5] it was 2.53 µM (active); in assay [7], 2.76 µM (active); in assay [9], 11.5 µM (active); in assay [10], 5.33 µM (active).
In the case of `Oc1ccc(Cc2ccc(O)cc2)cc1`, the outcome in [1], in assay [2], in [3], in assay [4], in assay [5] and in assay [6] was inactive. The result in assay [7], in assay [8], in assay [9] and in assay [10] was inactive.
As to `Nc1c(Oc2ccccc2)cc(O)c2c1C(=O)c1ccccc1C2=O`, the result in [1], in [2], in [3], in assay [4], in [5] and in [6] was inactive. The outcome in [7], in assay [8] and in assay [9] was inactive. In addition, the half-maximal activity concentration (AC50) in assay [10] was 2.54 µM (active).
Consider `O=[N+]([O-])c1ccc(Nc2ccccc2)cc1`, for which the result in assay [1], in assay [2], in [3], in assay [11], in assay [4] and in [5] was inactive. The outcome in assay [6], in assay [7], in [8], in assay [9] and in assay [10] was inactive.
As for `CCOC(=O)CC(=O)CCl`, the AC50 in [1] was 11.8 µM (active); in [2], 10.5 µM (active); in assay [3] it was 23.4 µM (active); in assay [6] it was 12.4 µM (active); in assay [8], 20 µM (active). Besides, the outcome in assay [11], in assay [4], in assay [5], in [7], in assay [9] and in assay [10] was inactive.
Turning to `CC1(C)[C@H](C(=O)O[C@H](C#N)c2cccc(Oc3ccccc3)c2)[C@@H]1/C=C(\Cl)C(F)(F)F`, the half-maximal activity concentration (AC50) in assay [1] was 17.1 µM (active) and 8.49 µM (active); in assay [2], 17.1 µM (active); in assay [13] it was 20.2 µM (active); in [15] it was 3.56 µM (active); in assay [6] it was 17.1 µM (active) and 14.6 µM (active); in assay [8], 17.1 µM (active) and 14.2 µM (active). In addition, the result in assay [2], in [3], in assay [12], in [4], in assay [5] and in [14] was inactive. Further, the outcome in assay [7], in assay [9] and in assay [10] was inactive.
Regarding `CC(C=O)Cc1ccc2c(c1)OCO2` (stereo not given), the outcome in assay [1], in assay [2], in assay [3], in assay [4], in assay [5] and in [6] was inactive. Also, the result in assay [7], in assay [8], in assay [9] and in assay [10] was inactive.
